Laboratory results taken from PubChem BioAssay (NCI).
Compounds without any hit were thinned out: in the full panel of roughly 83,000, 20% have a hit.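 Cell lines were cultured in 96-well plates, exposed to a single compound concentration, and assessed for percent growth 48 hours later.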 Unmarked numbers belong to inactive results. Active and inactive are the calls of the source. Rule for the calls: active = growth percent below 10; inactive = the rest.

Key:
Assay in all cases: NCI-60 one-dose screen, 48 h (100 = growth as untreated, 0 = no growth, -100 = all killed)
Settings in all cases: 10 µM unless noted
HCT-15 colon = tested on: HCT-15 colon
HT29 colon = tested on: HT29 colon
SNB-75 CNS = tested on: SNB-75 CNS
SNB-19 CNS = tested on: SNB-19 CNS
U251 CNS = tested on: U251 CNS
PC-3 prostate = tested on: PC-3 prostate
SK-MEL-5 melanoma = tested on: SK-MEL-5 melanoma
UACC-62 melanoma = tested on: UACC-62 melanoma
LOX IMVI melanoma = tested on: LOX IMVI melanoma
SK-MEL-28 melanoma = tested on: SK-MEL-28 melanoma
SK-MEL-2 melanoma = tested on: SK-MEL-2 melanoma
EKVX NSCLC = tested on: EKVX NSCLC
SN12C renal = tested on: SN12C renal
UO-31 renal = tested on: UO-31 renal
TK-10 renal = tested on: TK-10 renal
ACHN renal = tested on: ACHN renal
CAKI-1 renal = tested on: CAKI-1 renal
A498 renal = tested on: A498 renal
CCRF-CEM leukemia = tested on: CCRF-CEM leukemia
MOLT-4 leukemia = tested on: MOLT-4 leukemia

Row | Structure (SMILES) | growth (HCT-15 colon) | growth (HT29 colon) | growth (SNB-75 CNS) | growth (SNB-19 CNS) | growth (U251 CNS) | growth (PC-3 prostate) | growth (SK-MEL-5 melanoma) | growth (UACC-62 melanoma) | growth (LOX IMVI melanoma) | growth (SK-MEL-28 melanoma) | growth (SK-MEL-2 melanoma) | growth (EKVX NSCLC) | growth (SN12C renal) | growth (UO-31 renal) | growth (TK-10 renal) | growth (ACHN renal) | growth (CAKI-1 renal) | growth (A498 renal) | growth (CCRF-CEM leukemia) | growth (MOLT-4 leukemia)
1 | CC(C)(C)c1cc(C(=O)Nc2ccc(C(=O)NCCN)cc2)cc(C(C)(C)C)c1 | 76.6% | -21.7% (active) | 55.6% | 33.6% | -6.92% (active) | 25.9% | 23.8% | -71.8% (active) | -65.5% (active) | -64.4% (active) | 60.3% | 71.2% | 12.8% | 69.5% | 90.9% | 44.4% | 71.7% | 13.1% | 3.44% (active) | 10.9%
2 | CCN(CCO)CCC(=O)c1ccc([N+](=O)[O-])cc1 | 101% | 105% | 93.2% | 117% | 98.1% | 103% | 100% | 104% | 98.5% | 117% | 107% | 103% | 107% | 75% | 99.8% | 110% | 102% | 87% | 124% | 114%
3 | CCCN1CC(c2ccc(OC)c(OC)c2)=C(c2cn(C(=O)OCC)c3ccccc23)C1=O | 25.9% | 14.5% | -14.1% (active) | 50.3% | 46.7% | 32.4% | 22.9% | 18.3% | 49.6% | 73.1% | 53.3% | 55.6% | 53% | 39.4% | 89.6% | 37% | 25.8% | -11.4% (active) | 78.8% | 38.7%
4 | CC(C)(C)c1cc(C(=O)Nc2cc3ccccc3cc2C(=O)NCCN)cc(C(C)(C)C)c1 | -83.4% (active) | -79.6% (active) | -92.2% (active) | -69% (active) | -85.4% (active) | -93% (active) | -39.7% (active) | -69.4% (active) | -89.9% (active) | -80.9% (active) | -48.8% (active) | -72.9% (active) | -64.8% (active) | -85.6% (active) | -85.9% (active) | -92.3% (active) | -84.4% (active) | -90.7% (active) | -49.6% (active) | -38.6% (active)
5 | COc1ccc2nc3c(cc2c1)C(=O)CC(C(F)(F)F)C3 (stereo not given) | 37.8% | 10.9% | 7.87% (active) | 50.3% | 84.7% | 33% | 31.4% | 39.8% | 43.8% | 61.1% | 83.9% | 55.9% | 42.1% | 46.6% | 69.2% | 49.2% | 37.1% | -7.7% (active) | 9.88% (active) | 15.3%
6 | Cn1cc(-c2noc(-c3cn(C)c4ncccc34)n2)c2cc(Cl)ccc21 | 92.8% | 83.1% | 101% | 100% | 95.6% | 89.3% | 94.7% | 93.1% | 93.4% | 93% | 97.3% | 89.3% | 92.1% | 78.9% | 89.5% | 89.3% | 86.6% | 82.7% | 99.8% | 96.1%
7 | Cc1cccc(/C=C2\N=C(c3ccccc3)N(c3ccc(S(N)(=O)=O)cc3)C2=O)c1 | 91.8% | 86.1% | 49.9% | 80.1% | 95.1% | 92.9% | 88.5% | 92.8% | 99% | 101% | 102% | 92.1% | 91.8% | 99.9% | 98.5% | 86.5% | 86.2% | 101% | 99.9% | 90.3%
8 | Cn1cc(-c2nnc(-c3ccccc3)s2)c2cc(Br)cnc21 | 77.6% | 95% | 29.9% | 87.9% | 92% | 84.9% | 74.1% | 69.5% | 83.3% | 97.6% | 100% | 62.6% | 90.1% | 61.5% | 88.2% | 66.7% | 53% | 60.2% | -12.6% (active) | 83.4%
9 | Cc1cc(C)c(S(=O)(=O)/N=c2/n(-c3ccccc3)nc3n2CCN3C2=NCCN2)c(C)c1 | 90.1% | 58% | 74.3% | 91.5% | 76.4% | 69.5% | 60.4% | 88.8% | 73.3% | 82.3% | 104% | 83% | 79.8% | 61.2% | 92.5% | 90% | 74.4% | 61.8% | 83.7% | 66.2%
10 | C=C(C)[C@@H]1CC[C@]2(C)[C@H](C(=O)C=C3[C@@H]4C[C@](C)(C(=O)N5CCN(C)CC5)CC[C@]4(C)CC[C@]32C)[C@@]1(C)CCC#N | -88.2% [100 µM] (active) | -53.2% [100 µM] (active) | -92.2% [100 µM] (active) | -95.8% [100 µM] (active) | -76.7% [100 µM] (active) | -65.9% [100 µM] (active) | -94.6% [100 µM] (active) | -88.9% [100 µM] (active) | -93.6% [100 µM] (active) | -90.1% [100 µM] (active) | -78.6% [100 µM] (active) | -20.8% [100 µM] (active) | -86.9% [100 µM] (active) | -100% [100 µM] (active) | -87.8% [100 µM] (active) | -93.7% [100 µM] (active) | -96.2% [100 µM] (active) | -73.7% [100 µM] (active) | -34% [100 µM] (active) | -45.9% [100 µM] (active)
11 | CC1(C)CC(=O)c2c(ccc(C(=O)C[C@@H](N)CO)c2N)O1 | 4.96% (active) | -7.99% (active) | 63.5% | 14% | 7.09% (active) | 24.7% | 29.4% | -9.38% (active) | -59% (active) | 17% | 9.07% (active) | 80.7% | 14.8% | 25.1% | 61.4% | 36.3% | 4.82% (active) | -70.4% (active) | 13% | 21%
12 | O=C(Nc1cccc2cccnc12)c1cc(C(=O)c2ccc(Cl)cc2)n2ccc(-c3ccncc3)cc12 | 99.1% | 100% | 86.6% | 104% | 103% | 95.3% | 97.2% | 104% | 101% | 98.2% | 112% | 107% | 101% | 81.4% | 108% | 99.7% | 83.4% | 90.5% | 115% | 129%
13 | COc1cc(C)cc2oc3oc(=O)c(-c4nc5ccccc5s4)cc3c(=O)c12 | 102% | 103% | 79.3% | 92.9% | 93.4% | 94.1% | 99.5% | 67.7% | 94.1% | 93.2% | 113% | 105% | 98.4% | 74.6% | 101% | 100% | 91.8% | 85.1% | 107% | 106%
14 | CC1(C)CC[C@]2(C(=O)OC(=O)[C@]34CCC(C)(C)C[C@@H]3C3=CC[C@@H]5[C@@]6(C)CCC(=O)C(C)(C)[C@@H]6CC[C@@]5(C)[C@]3(C)CC4)CC[C@]3(C)C(=CC[C@@H]4[C@@]5(C)CCC(=O)C(C)(C)[C@@H]5CC[C@]43C)[C@H]2C1 | 73.6% [100 µM] | 44.8% [100 µM] | 15.8% [100 µM] | 62.8% [100 µM] | 64.6% [100 µM] | 36.6% [100 µM] | 25% [100 µM] | 49.9% [100 µM] | 64.6% [100 µM] | 81.7% [100 µM] | 76.1% [100 µM] | 81.3% [100 µM] | 55.8% [100 µM] | 59.9% [100 µM] | 95.3% [100 µM] | 73.8% [100 µM] | 45.6% [100 µM] | 95.6% [100 µM] | 44.4% [100 µM] | 41.5% [100 µM]
